Laboratory results taken from PubChem BioAssay (NCI).
The panel holds about 79,000 compounds, 15% with a hit somewhere; the sample as a whole holds those more often. No stated cut-off is given here; in the data, active means growth inhibition above about 70%; inactive means the rest.

Experiments:
[1] = NCI Yeast Anticancer Drug Screen. Data for the rad50 strain (AID 155);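 further: 0% = growth of vehicle-only cultures of the same strain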; settings: S. cerevisiae rad50 strain growth inhibition; at 50.0 µM; stronger effect = higher value
Procedure, shortened: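 Vehicle-treated cultures provide the reference for the growth inhibition reported for compound-exposed, repair-deficient yeast.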

[2] = NCI Yeast Anticancer Drug Screen. Data for the mec2-1 strain (AID 157); settings: S. cerevisiae mec2-1 strain, at 50.0 µM, stronger effect = higher value
Procedure, shortened: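 Mutant yeast (mec2-1) grown with compound; growth inhibition relative to vehicle control reported.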

[3] = NCI Yeast Anticancer Drug Screen. Data for the sgs1 mgt1 strain (AID 161);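 further: 0% = growth of cultures given vehicle only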; settings: S. cerevisiae sgs1 mgt1 strain, at 50.0 µM, stronger effect = higher value
Procedure, shortened: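 Compounds are added to genetically altered yeast, and growth is compared with cultures given vehicle alone to give percent inhibition.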

[4] = NCI Yeast Anticancer Drug Screen. Data for the cln2 rad14 strain (AID 165);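 further: 0% = growth equal to vehicle treated cultures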; settings: S. cerevisiae cln2 rad14 strain, at 50.0 µM, stronger effect = higher value
Procedure, shortened: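 Readout is yeast growth inhibition versus vehicle-treated controls, using a strain with cln2 and rad14 alterations exposed to compound.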

[5] = NCI Yeast Anticancer Drug Screen. Data for the bub3 strain (AID 167); settings: S. cerevisiae bub3 mutant strain, at 50.0 µM, stronger effect = higher value
Procedure, shortened: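 Mutant yeast screening strain plus compound; vehicle-treated cultures serve as the 0% inhibition reference.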

[6] = NCI Yeast Anticancer Drug Screen. Data for the mlh1 rad18 strain (AID 175); settings: S. cerevisiae mlh1 rad18 strain growth inhibition; at 50.0 µM; stronger effect = higher value
Procedure, shortened: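 Genetically defined yeast (DNA repair-deficient) exposed to compounds; growth inhibition determined relative to vehicle.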

Measured: growth inhibition

CC(=O)c1ccc(C)c([N+](=O)[O-])c1
inactive: [1] -13.2% | [2] -5.65% | [3] -11.6% | [4] -48.1% | [5] -7.15%

COc1ccc(C(N)C(=O)O)cc1 (stereo not drawn)
inactive: [1] -17.4% | [2] -9.4% | [3] -6.8% | [4] -21.6% | [5] -12.5%

c1ccc(CCCCc2ccccn2)cc1
inactive: [1] 32% | [2] -13.1% | [3] 31.6% | [4] 0.2% | [5] 27.4%

CC(c1ccccc1)C(O)S(=O)(=O)O (stereo not drawn)
inactive: [1] 6.95% | [2] 3.7% | [3] 7.35% | [4] -5.05% | [5] 17.3%

Cn1cc(-c2ccc3c4ccccc4n(C)c3c2)c2ccccc21
inactive: [1] -17.9% | [2] -4.3% | [3] -7.5% | [4] -2.8% | [5] -10.2%

O=C(CN1CCCC1)Nc1ccc2c(c1)C1Oc3ccccc3CC1CO2 (stereo not drawn)
inactive: [1] 7.65% | [2] 4.2% | [3] 5.55% | [4] 11.6% | [5] -12.7% | [6] 30.6%

OCCO
inactive: [1] -26.4% | [2] -24.1% | [3] -49.3% | [4] -31.6% | [5] -32%

O=S(=O)(OI(O)CC(F)(F)F)C(F)(F)F
inactive: [1] 30.5% | [2] 48.1% | [3] -0.65% | [4] 5.9% | [5] 14.5%

OC(c1ccccc1)C(Cl)c1ccccc1 (stereo not drawn)
inactive: [1] 1% | [2] -2.25% | [3] 1.9% | [4] -13.8% | [5] -19.3%

O=S1(=O)NC(=NC2CCCC2)c2ccccc21
inactive: [1] 0.7% | [2] -12.4% | [3] -3.55% | [4] -35.8% | [5] -7.75%

CCCCCCCCCC(=O)N/N=C/c1ccco1
inactive: [1] 51.7% | [2] 59.6% | [3] 63% | [4] 44.9% | [5] 69.4%

COc1cc(N2C(=O)CSC2=S)cc(OC)c1OC
inactive: [1] 21.3% | [2] 12.3% | [3] 61.8% | [4] 25.4% | [5] 33.8%

COC(=O)c1cc(-c2ccc3ccccc3c2)[nH]c(=O)c1C#N
inactive: [1] 34.4% | [2] 35.2% | [3] 65.6% | [4] 46.9% | [5] 23.2%

O=C(O)/C=C\C(Cl)(Cl)Cl
inactive: [1] -6.35% | [2] -6.6% | [3] -6.7% | [4] 4.15% | [5] -41%

CCc1cccc(C(C)(C)C)c1NC(=S)NC=C(C#N)C#N
inactive: [1] 27.9% | [2] -11.6% | [3] 36.8% | [4] 26.8% | [5] 17.6%

CCCCOC(=O)C(C)OC(=O)/C=C\C(=O)OC(C)C(=O)OCCCC (stereo not drawn)
inactive: [1] 7.5% | [2] -7.5% | [3] 6.9% | [4] 4.05% | [5] 2.4%

O=c1n(CCO)nc2n1CCCN2
inactive: [1] 7.3% | [2] 10.9% | [3] 7.2% | [4] -15.8% | [5] 7.5% | [6] 5.6%

OCN(CO)c1ccc2c(c1)Cc1cc(Cl)ccc1-2
inactive: [1] 0.35% | [2] -24.1% | [3] -2.2% | [4] 22.4% | [5] 13.1% | [6] 12.7%

CNC(=O)OCc1c(COC(=O)NC)c2n(c1C)CS(=O)(=O)C2
inactive: [1] -6.15% | [2] -16% | [3] -10.4% | [4] 6.5% | [5] 12.1% | [6] 15.5%

NS(=O)(=O)c1ccc(NC(=O)c2cccc3c(=O)c4ccccc4[nH]c23)cc1
inactive: [1] -2.55% | [2] -1.95% | [3] -13.2% | [4] 14.8% | [5] -6% | [6] -14.1%

CCOC1C=CCCO1 (stereo not drawn)
inactive: [1] 20% | [2] -2.7% | [3] 8.65% | [4] -6.55% | [5] -7.2% | [6] 5.65%

Cc1ccc(S(=O)(=O)O/N=C2\CCC\C2=C/c2ccccc2)cc1
inactive: [1] 7.65% | [2] -2.25% | [3] 26% | [4] 14.6% | [5] -8.55% | [6] 23.8%

C[Si](C)(C)CSC#N
inactive: [1] -16.6% | [2] 6.45% | [3] 12.5% | [4] 4.65% | [5] 2.75% | [6] 11.5%
